Data published in the supplement of paper PMC6555819.

Tests used:
Assay in all cases: PBM binding z-score (relative to random genomic background probes); higher = stronger binding; sequences stand for … in GC…GCGATTGACAGCGTAGAATGAAGG
[1] = system: FXR:RXRa (NR concentration 270 nM, RXRa partner concentration 90 nM)
Procedure, shortened: (§1)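 Ligand-free nuclear receptor dimers were applied to custom Agilent 4×180K protein-binding microarrays whose double-stranded probes carried direct-repeat seeds, single-nucleotide variants, half-site ablations and random human genomic background sequences in 34-nt variable regions. Incubation lasted 1 h. Binding z-scores were computed against the random background probes from regression-normalized fluorescence.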

[2] = system: LXRa:RXRa (NR concentration 270 nM, RXRa partner concentration 90 nM)
Procedure, shortened: as §1

[3] = system: LXRa homodimer (NR concentration 270 nM)
Procedure, shortened: as §1

[4] = system: LXRb:RXRa (NR concentration 270 nM, RXRa partner concentration 90 nM)
Procedure, shortened: as §1

[5] = system: LXRb homodimer (NR concentration 270 nM)
Procedure, shortened: as §1

[6] = system: PPARa:RXRa (NR concentration 270 nM, RXRa partner concentration 90 nM)
Procedure, shortened: as §1

[7] = system: PPARg:RXRa (NR concentration 180 nM, RXRa partner concentration 90 nM)
Procedure, shortened: as §1

[8] = system: PPARg:RXRa 270nM:90nM, anti-RXR (NR concentration 270 nM, RXRa partner concentration 90 nM)
Procedure, shortened: as §1

[9] = system: PPARg:RXRa 30nM:10nM, anti-RXR (NR concentration 30 nM, RXRa partner concentration 10 nM)
Procedure, shortened: as §1

[10] = system: PPARg:RXRa 90nM:30nM, anti-RXR (NR concentration 90 nM, RXRa partner concentration 30 nM)
Procedure, shortened: as §1

[11] = system: PPARg:RXRa DBDmut IVT, anti-RXR (DBD mutation: RXRa K156A/R161A, NR concentration 270 nM, RXRa partner concentration 90 nM)
Procedure, shortened: as §1

[12] = system: PPARg:RXRa IVT, anti-PPARg (NR concentration 270 nM, RXRa partner concentration 90 nM)
Procedure, shortened: as §1

[13] = system: PPARg DBDmut:RXRa IVT, anti-PPARg (DBD mutation: PPARg1 K132A/R137A, NR concentration 270 nM, RXRa partner concentration 90 nM)
Procedure, shortened: as §1

[14] = system: PPARg DBDmut IVT, anti-PPARg (DBD mutation: PPARg1 K132A/R137A, NR concentration 270 nM)
Procedure, shortened: as §1

[15] = system: PPARg homodimer (NR concentration 180 nM)
Procedure, shortened: as §1

[16] = system: PXR:RXRa (NR concentration 270 nM, RXRa partner concentration 90 nM)
Procedure, shortened: as §1

[17] = system: PXR homodimer (NR concentration 270 nM)
Procedure, shortened: as §1

[18] = system: RARa:RXR (NR concentration 270 nM, RXRa partner concentration 90 nM)
Procedure, shortened: as §1

[19] = system: RARa homodimer (NR concentration 270 nM)
Procedure, shortened: as §1

[20] = system: RARb:RXRa (NR concentration 270 nM, RXRa partner concentration 90 nM)
Procedure, shortened: as §1

| Sequence | PBM binding z-score [1] | PBM binding z-score [2] | PBM binding z-score [3] | PBM binding z-score [4] | PBM binding z-score [5] | PBM binding z-score [6] | PBM binding z-score [7] | PBM binding z-score [8] | PBM binding z-score [9] | PBM binding z-score [10] | PBM binding z-score [11] | PBM binding z-score [12] | PBM binding z-score [13] | PBM binding z-score [14] | PBM binding z-score [15] | PBM binding z-score [16] | PBM binding z-score [17] | PBM binding z-score [18] | PBM binding z-score [19] | PBM binding z-score [20] |
| --- | --- | --- | --- | --- | --- | --- | --- | --- | --- | --- | --- | --- | --- | --- | --- | --- | --- | --- | --- | --- |
| ACAGACAGGTGATGAATGTAACTCAGGCTATCAT | -0.237 | -0.163 | 0.164 | 0.1 | -0.131 | 0.166 | 0.735 | -0.0666 | 0.338 | -0.0676 | 0.0883 | 0.304 | 0.806 | 0.471 | 0.379 | -0.102 | -0.0195 | 0.181 | 0.656 | 0.0754 |
| CCTACTGCGCCATTCAGAGGTCATTGATCATATG | 3.32 | 4.74 | 7.35 | 4.35 | 1.54 | 3.8 | 0.615 | 1.89 | 0.275 | 0.91 | 0.443 | 1.07 | 0.596 | 0.708 | 2.61 | 4.86 | 2.44 | 4.54 | 1.18 | 3.05 |
| CGAACGAGGGTATGAGTTGATAGCAAATGCCGAT | -0.386 | -0.2 | -0.268 | -0.396 | -0.567 | -0.124 | 0.652 | 0.353 | -0.0706 | 0.292 | 0.876 | 0.397 | 0.137 | 0.369 | -0.383 | -0.238 | 0.0824 | -0.307 | 0.157 | 0.117 |
| TCATATAGGTAATACAGTTGAAAGTCGGCATCTA | 1.56 | 1.24 | 0.63 | 1.2 | 0.422 | 1.56 | 1.32 | 2.56 | 4.01 | 3.39 | 4.07 | 2.33 | 1.55 | 1.26 | 1.26 | 1.11 | 0.75 | 1.51 | 2.05 | 0.685 |
| GCTCGGAGAACAAGGTCAGAGCTTTGTCCGTAGA | 1.25 | 1.41 | -0.275 | 1.11 | -1.02 | 2.37 | 0.176 | 0.774 | -0.425 | 0.29 | 0.447 | 0.471 | -0.968 | -1.78 | 0.759 | 1.73 | -0.538 | 1.79 | -0.831 | 2.86 |
| CTACCAAGGTGAACAGGGTCGTTGATTACTATTC | 1.07 | 0.788 | -0.0558 | 1.58 | -0.226 | 2.32 | 1.23 | 1.38 | 0.0525 | 0.997 | 1.92 | 2.88 | 0.525 | 0.178 | 0.785 | 1.89 | 0.796 | 2.11 | 0.321 | 1.75 |
| TCATATAGCTAATACAGGTGAAAGTCGGCATCTA | 0.322 | 0.835 | 0.0705 | 0.543 | -0.0868 | 1.17 | 0.706 | 1.77 | 3.13 | 2.35 | 1.68 | 0.828 | 0.761 | 0.528 | 0.511 | 0.475 | -0.0901 | 0.626 | 0.67 | 0.139 |
| CGATCTAGGTCAGAACAGGACAGTGAAGGATGAT | 1.41 | 0.482 | -0.161 | 0.206 | -0.143 | 2.84 | 4.82 | 3.88 | 1.41 | 2.78 | 6.87 | 6.77 | 1.59 | 1.33 | 0.826 | 0.571 | -0.0995 | 1.13 | 0.466 | 2.66 |
| TCTAGCAGGCCAGAGGGTGACTCAAGAGGTACGG | -0.401 | 0.0114 | -0.795 | -0.373 | -1.42 | 0.54 | 1.05 | 2.1 | 1.99 | 2.19 | 0.764 | 0.183 | -1.35 | -1.1 | -0.406 | -0.274 | -0.839 | -0.247 | -1.15 | 0.306 |
| CCTTACGGGCCAAGGTTATAGCACGGGTGGTACG | -0.197 | 0.16 | -0.442 | -0.247 | -0.834 | 0.498 | 0.573 | 0.597 | -0.309 | -0.163 | -0.837 | -0.312 | -1.25 | -0.861 | 0.309 | 0.0685 | -0.372 | 0.242 | 0.00233 | 1.13 |
| TGAATGAGGTTAATGATCAGGGAACGTGGCGTCG | 1.4 | 1.33 | -0.115 | 0.692 | 0.285 | 2.39 | 1.58 | 1.84 | 0.601 | 1.17 | 2.04 | 1.98 | 1.1 | 0.18 | 0.483 | 0.561 | 0.0582 | 0.918 | 0.17 | 1.52 |
| ACAGACAGGTGATGAAGGTAACTTAGGCTATCAT | -0.131 | -0.0415 | -0.322 | 0.0367 | -0.119 | 0.169 | 0.55 | -0.195 | -0.0102 | -0.0594 | 0.373 | 0.171 | 0.414 | 0.165 | 0.0231 | -0.0368 | -0.316 | 0.217 | 0.132 | 0.163 |
| AGAATGAAGTTAAGATCAGGGAAACAGAATACAT | -0.542 | -0.312 | -0.0829 | -0.14 | -0.44 | -0.111 | 0.991 | 0.0665 | 0.0605 | 0.34 | -0.915 | -0.265 | 0.14 | 0.809 | -0.657 | -0.19 | 0.0131 | -0.474 | 0.347 | -0.251 |
| CCTATTAGTTGACCATAAGAGCAACCGAAGCTCG | 0.554 | 0.617 | 1 | 0.594 | 1.16 | 0.283 | 0.521 | 0.101 | 0.292 | -0.0122 | 0.641 | 0.0362 | 0.382 | 0.759 | 2.08 | 0.627 | 0.992 | 0.532 | 2.97 | 0.667 |
